Laboratory results published in PubChem BioAssay (EPA / NIEHS).
Active and inactive are the calls of the source. The calls were made as follows: active = hit-call score of the fitted dose curve at least 0.9, where 1 is the maximum; inactive = score below 0.9.

Key:
[1] = target: Transcription factor E2F1 (Homo sapiens) (UniProt Q01094); test: ATG_E2F_CIS: Attagene CIS-FACTORIAL HepG2 Assay for human E2F Transcription Factor 1 (AID 2282935); conditions: HepG2 Attagene cis-reporter, E2F reporter RNA transcripts; actives raise or lower the signal
In short: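 HepG2 cells transiently transfected with multiplexed cis-element reporter units, dosed for 24 h. Reporter mRNA measured by RT-PCR, 6-FAM primer-extension labeling, HpaI digestion and capillary electrophoresis; bidirectional fit versus DMSO baseline.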

[2] = ATG_E_Box_CIS: Attagene CIS-FACTORIAL HepG2 Assay for human Enhancer Box (E-box) (AID 2282936); conditions: HepG2 E-box cis-reporter transcription, actives raise or lower the signal
In short: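 HepG2 cells transiently transfected with multiplexed cis-element reporter units sensing endogenous transcription factor activity; 24 h compound exposure. Reporter mRNA measured by RT-PCR, 6-FAM primer extension, HpaI digestion and capillary electrophoresis; bidirectional fit versus DMSO.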

[3] = ATG_M_61_CIS: Attagene CIS-FACTORIAL HepG2 Assay for M61 Transcription Factor (Internal Marker) (AID 2282937); conditions: HepG2 Attagene CIS-FACTORIAL M61 internal marker reporter; actives raise or lower the signal
In short: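 Cells were transfected with reporter units under cis-regulatory promoters, treated with chemicals for 24 h, then lysed for RNA. Reporter transcripts were quantified by RT-PCR and capillary electrophoresis, and activity was fitted bidirectionally against DMSO.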

[4] = ATG_EGR_CIS: Attagene CIS-FACTORIAL HepG2 Assay for human Early Growth Response 1 (EGR1) (AID 2282938); conditions: HepG2 Attagene CIS-FACTORIAL EGR reporter mRNA; actives raise or lower the signal
In short: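 Endogenous TF activity in HepG2 liver cells was gauged through cis-promoter reporter constructs transiently transfected. After 24 h dosing, reporter mRNA was quantified by RT-PCR and capillary electrophoresis, and curves fitted in both directions versus DMSO.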

[5] = ATG_M_19_CIS: Attagene CIS-FACTORIAL HepG2 Assay for M19 Transcription Factor (Internal Marker) (AID 2282939); conditions: HepG2 Attagene CIS-FACTORIAL M19 internal marker reporter; actives raise or lower the signal
In short: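 Signals come from fluorescence of labelled reporter-specific PCR fragments resolved by capillary electrophoresis, following 24 h treatment of HepG2 cells transfected with cis-promoter reporter units; activity was fitted in both directions relative to DMSO.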

[6] = ATG_ERE_CIS: Attagene CIS-FACTORIAL HepG2 Assay for Estrogen Response Element (ERE) (AID 2282940); conditions: HepG2 ERE cis-reporter, Attagene RNA transcript; actives raise or lower the signal
In short: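 Fluorescence of capillary-separated, FAM-labelled reporter cDNA fragments indicates reporter mRNA levels in HepG2 cells exposed to chemicals for 24 h. Transient transfection with cis-regulated units; data fitted in both directions against DMSO.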

[7] = ATG_Ets_CIS: Attagene CIS-FACTORIAL HepG2 Assay for human Erythroblast Transformation Specific (ETS) (AID 2282941); conditions: HepG2 ETS cis-reporter transcription, actives raise or lower the signal
In short: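 HepG2 cells transiently transfected with cis-promoter reporter transcription units were dosed for 24 h; reporter mRNA was measured by RT-PCR, 6-FAM primer extension, HpaI digestion and capillary electrophoresis, with bidirectional fitting against DMSO baseline.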

[8] = target: Hepatocyte nuclear factor 3-beta (Homo sapiens) (UniProt Q9Y261); test: ATG_FoxA2_CIS: Attagene CIS-FACTORIAL HepG2 Assay for human Forkhead box A2 (FOXA2) (AID 2282942); conditions: HepG2 cis-reporter transcription factor activity, 24 h; actives raise or lower the signal
In short: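 Endogenous transcription factor activity was read in HepG2 cells carrying transiently transfected cis-promoter reporter units. After 24 h dosing, reporter mRNA was quantified by RT-PCR and capillary electrophoresis, and values fitted bidirectionally versus DMSO.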

[9] = ATG_FoxO_CIS: Attagene CIS-FACTORIAL HepG2 Assay for human Forkhead box O (FoxO) (AID 2282943); conditions: HepG2 Attagene cis-reporter, FoxO element, mRNA; actives raise or lower the signal
In short: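 24 h chemical exposure, HepG2 with transient cis-MRTU transfection. RNA extraction, oligo(dT) RT, reporter-specific PCR, primer-extension labelling, HpaI digestion, CE fragment analysis; bidirectional fit, DMSO baseline.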

[10] = ATG_GATA_CIS: Attagene CIS-FACTORIAL HepG2 Assay for human GATA Binding Protein (AID 2282944); conditions: HepG2 GATA cis-element reporter, Attagene multiplex mRNA; actives raise or lower the signal
In short: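 After transfecting HepG2 cells with multiple cis-regulated reporter units, chemicals are dosed for 24 h; isolated RNA undergoes RT-PCR and fluorescent labeling before capillary electrophoresis, with activity expressed against DMSO.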

Sequence of Hepatocyte nuclear factor 3-beta (Homo sapiens) (Q9Y261 whole entry, looked up): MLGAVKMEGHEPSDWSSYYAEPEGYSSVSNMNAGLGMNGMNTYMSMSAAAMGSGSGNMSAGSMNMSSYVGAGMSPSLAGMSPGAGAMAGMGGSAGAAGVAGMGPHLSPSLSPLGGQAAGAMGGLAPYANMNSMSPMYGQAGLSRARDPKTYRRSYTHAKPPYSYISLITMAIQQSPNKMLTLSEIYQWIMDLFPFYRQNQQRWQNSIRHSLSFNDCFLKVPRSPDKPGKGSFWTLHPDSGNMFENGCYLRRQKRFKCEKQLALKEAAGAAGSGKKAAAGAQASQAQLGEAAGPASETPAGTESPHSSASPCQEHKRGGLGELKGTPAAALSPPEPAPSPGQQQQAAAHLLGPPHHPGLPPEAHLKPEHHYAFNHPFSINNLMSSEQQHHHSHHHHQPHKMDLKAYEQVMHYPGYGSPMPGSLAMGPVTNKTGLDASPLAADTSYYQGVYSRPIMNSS
Sequence of Transcription factor E2F1 (Homo sapiens) (Q01094 whole entry, looked up): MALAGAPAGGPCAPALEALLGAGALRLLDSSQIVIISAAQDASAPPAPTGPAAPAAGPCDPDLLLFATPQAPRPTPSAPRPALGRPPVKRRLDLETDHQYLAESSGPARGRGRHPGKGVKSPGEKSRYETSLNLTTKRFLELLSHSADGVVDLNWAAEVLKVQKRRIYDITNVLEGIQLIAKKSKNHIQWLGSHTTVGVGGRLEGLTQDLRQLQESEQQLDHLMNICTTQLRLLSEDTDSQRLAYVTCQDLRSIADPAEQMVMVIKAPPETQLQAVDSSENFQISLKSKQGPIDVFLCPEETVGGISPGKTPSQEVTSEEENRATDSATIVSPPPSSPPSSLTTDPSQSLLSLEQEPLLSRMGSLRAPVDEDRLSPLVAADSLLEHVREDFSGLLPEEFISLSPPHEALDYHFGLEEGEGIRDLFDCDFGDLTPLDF

Row | Structure (SMILES) | outcome [1] | outcome [2] | outcome [3] | outcome [4] | outcome [5] | outcome [6] | outcome [7] | outcome [8] | outcome [9] | outcome [10] | AC50 [6] | AC50 [2] | AC50 [4] | AC50 [7] | AC50 [9]
1 | Cc1cccc(O)c1 | inactive | inactive | inactive | inactive | inactive | inactive | inactive | inactive | inactive | inactive | – | – | – | – | –
2 | C/C=C(\C)C(=O)OC/C=C(\C)CCC=C(C)C | inactive | inactive | inactive | inactive | inactive | – | inactive | inactive | inactive | inactive | 39 µM (active) | – | – | – | –
3 | CCCCN(CCCC)CCCCCCN(CCCC)CCCC | inactive | inactive | inactive | inactive | inactive | inactive | inactive | inactive | inactive | inactive | – | – | – | – | –
4 | CC(C)(CO)CO | inactive | inactive | inactive | inactive | inactive | inactive | inactive | inactive | inactive | inactive | – | – | – | – | –
5 | CCCc1ccc(O)cc1 | inactive | inactive | inactive | inactive | inactive | – | inactive | inactive | inactive | inactive | 26.8 µM (active) | – | – | – | –
6 | Cc1cc(N)n(-c2ccccc2)n1 | inactive | inactive | inactive | inactive | inactive | inactive | inactive | inactive | inactive | inactive | – | – | – | – | –
7 | CC(C)(C)c1cc(CCC(=O)OCCSCCOC(=O)CCc2cc(C(C)(C)C)c(O)c(C(C)(C)C)c2)cc(C(C)(C)C)c1O | inactive | inactive | inactive | inactive | inactive | inactive | inactive | inactive | inactive | inactive | – | – | – | – | –
8 | Cc1ccc(C(C)(C)O)cc1 | inactive | inactive | inactive | inactive | inactive | inactive | inactive | inactive | inactive | inactive | – | – | – | – | –
9 | C1COCO1 | inactive | inactive | inactive | inactive | inactive | inactive | inactive | inactive | inactive | inactive | – | – | – | – | –
10 | CCCCCCOc1ccc(O)cc1 | inactive | inactive | inactive | inactive | inactive | – | inactive | inactive | inactive | inactive | 2.79 µM (active) | – | – | – | –
11 | O=S1(=O)CC(Cl)(Cl)C(Cl)(Cl)C1 | inactive | – | inactive | – | inactive | inactive | inactive | inactive | inactive | inactive | – | 2.8 µM (active) | 6.17 µM (active) | – | –
12 | CC1(C)CC(N)CC(C)(CN)C1 (stereo not given) | inactive | inactive | inactive | inactive | inactive | inactive | inactive | inactive | inactive | inactive | – | – | – | – | –
13 | Cc1cc(O)c(C)c(C)c1O | inactive | – | inactive | inactive | inactive | inactive | inactive | inactive | inactive | inactive | – | 37.6 µM (active) | – | – | –
14 | CC(C)=CCCC(C)=CC(=O)O | inactive | inactive | inactive | inactive | inactive | inactive | inactive | inactive | inactive | inactive | – | – | – | – | –
15 | CCCCOCC(C)OCC(C)O (stereo not given) | inactive | inactive | inactive | inactive | inactive | inactive | inactive | inactive | inactive | inactive | – | – | – | – | –
16 | CCOC(=O)COC(=O)c1ccccc1C(=O)OCC | inactive | inactive | inactive | inactive | inactive | inactive | inactive | inactive | inactive | inactive | – | – | – | – | –
17 | CCc1cccc(O)c1 | inactive | inactive | inactive | inactive | inactive | inactive | inactive | inactive | inactive | inactive | – | – | – | – | –
18 | C=C(C)CCCC(C)CCO (stereo not given) | inactive | inactive | inactive | inactive | inactive | inactive | inactive | inactive | inactive | inactive | – | – | – | – | –
19 | N#CCCCC(C#N)CCC#N (stereo not given) | inactive | inactive | inactive | inactive | inactive | inactive | inactive | inactive | inactive | inactive | – | – | – | – | –
20 | CCC(=O)OC/C=C(\C)CCC=C(C)C | inactive | inactive | inactive | inactive | inactive | inactive | inactive | inactive | inactive | inactive | – | – | – | – | –
21 | C=CCOC(=O)/C=C\C(=O)OCC=C | inactive | inactive | inactive | – | inactive | inactive | – | inactive | – | inactive | – | – | 34.3 µM (active) | 13.2 µM (active) | 101 µM (active)
22 | CCCCCCC(O)CCOC(C)=O (stereo not given) | inactive | inactive | inactive | inactive | inactive | inactive | inactive | inactive | inactive | inactive | – | – | – | – | –
23 | CC(C)COC(=O)c1ccccc1 | inactive | inactive | inactive | inactive | inactive | inactive | inactive | inactive | inactive | inactive | – | – | – | – | –
